Composite z-score and z-score data for five compounds are collected here from PubChem BioAssay.

Experiment [1] has as its system Plasmodium falciparum Sir2 (PF13_0152, Sir2A). Put plainly: pfSir2 binders on small-molecule microarrays, primary screen, biochemical, small-molecule microarray, 635 nm fluorescence (AID 1098).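 Note: score merges spot fluorescence intensity with its signal-to-noise ratio.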 The settings on record: small-molecule microarray binding, fluorescence 635 nm; higher = more signal.
The nature of experiment [2]: small-molecule microarray binders of probe aDKK1, primary screen, biochemical, biotinylated probe, 635/667 nm fluorescence (AID 1099).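 Note: score merges 667nm spot fluorescence with signal to noise across triplicate slides.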 The conditions noted are these: higher = more signal.
A short description of experiment [3]: small-molecule microarray binders of probe aCHRDL2, primary screen, biochemical, biotinylated probe, 635/667 nm fluorescence (AID 1100). The conditions noted are these: higher = more signal.
The nature of experiment [4]: splicing luciferase reporter signal modulators, primary screen, spliceosome inhibition project, cell-based, HEK293, splice +/- reporter (AID 1101).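 Note: HEK293 cells carrying a splicing-competent luciferase reporter gene; test concentration not given here.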 The settings on record: luminescence, 24 h, higher = more signal, called active from +8 up or from −8 down.
For experiment [5], the target named is Fibroblast growth factor 10 (Homo sapiens) (UniProt O15520). The experiment in a line: FGF10 binders on small-molecule microarrays, primary screen, biochemical, small-molecule microarray, 635 nm fluorescence (AID 1102). The settings on record: FGF10 binding, fluorescence 635 nm, higher = more signal.
The subject of experiment [6] is glycogen synthase kinase-3 (GSK3A per assay name; protocol says GSK3B). The experiment in a line: GSK3 binders on small-molecule microarrays, primary screen, biochemical, small-molecule microarray, 635 nm fluorescence, GSK3A (AID 1103). Note: the record names both GSK3A and GSK3B. The settings on record: small-molecule microarray binding, fluorescence 635 nm; higher = more signal.
Experiment [7] addresses Epidermal growth factor receptor (Homo sapiens) (UniProt P00533). Put plainly: EGFR binders on small-molecule microarrays, primary screen, biochemical, small-molecule microarray, 635 nm fluorescence (AID 1104).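 Note: score merges 667 nm emission intensity with spot signal to noise over triplicate slides.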 The conditions noted are these: EGFR binding, higher = more signal.
The target of experiment [8] is Follistatin-related protein 3 (Homo sapiens) (UniProt O95633). The experiment in a line: FSTL3 binders on small-molecule microarrays, primary screen, biochemical, small-molecule microarray, 635 nm fluorescence (AID 1105).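 Note: score merges emission near 667 nm and signal to noise per printed spot across three slides.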 The settings on record: FSTL3 binding, higher = more signal.
The target of experiment [9] is Dickkopf-related protein 1 (Homo sapiens) (UniProt O94907). The experiment in a line: DKK1 binders on small-molecule microarrays, primary screen, biochemical, small-molecule microarray, 635 nm fluorescence scan (AID 1106).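 Note: score merges emission near 667 nm with signal to noise over three replicate slides.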 The conditions noted are these: DKK1 binding, higher = more signal.
Experiment [10] concerns Inhibin beta A chain (activin A). Put plainly: INHBA (activin A) binders on microarrays, primary screen, biochemical, small-molecule microarray, 635 nm fluorescence scan (AID 1107).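 Note: mouse activin A protein probed at 4.33 µg/mL on printed slides; score merges bound-protein fluorescence near 667 nm with spot signal-to-noise.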 The conditions noted are these: small-molecule microarray binding, higher = more signal.
For experiment [11], the system named is Human papillomavirus type 1a protein E7 (residues 44-93). The experiment in a line: HPV1a E7 fragment binders on microarrays, primary screen, biochemical, small-molecule microarray, residues 44-93, 635 nm fluorescence (AID 1108).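 Note: E7 fragment applied at 1 µg/mL in TBST for 1 h at 4 C; score combines spot fluorescence with its signal to noise ratio.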 The settings on record: small-molecule microarray binding, fluorescence 635 nm; higher = more signal.
Experiment [12] is described as follows: modulators of HCV replicon luciferase signal, primary screen, HCV replication inhibitor project, Huh7 cells, luciferase reporter (AID 1109).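 Note: huh7 hepatoma cells harbouring a luciferase neomycin HCV replicon reporter; luciferase luminescence as measure of HCV replicon replication; test concentration not given here.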 The settings on record: 48 h, higher = more signal.
Experiment [13] has as its target Left-right determination factor 2 (Homo sapiens) (UniProt O00292). The experiment in a line: LEFTY2 binders on small-molecule microarrays, primary screen, biochemical, small-molecule microarray, 635 nm fluorescence scan (AID 1110). The settings on record: LEFTY2 binding, higher = more signal.
The target of experiment [14] is Calmodulin-1 (Homo sapiens) (UniProt P0DP23). Put plainly: CALM1 binders on microarrays, EGTA buffer, profiling panel, biochemical, small-molecule microarray, Cy5-labelled CALM1 (AID 1111).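 Note: labelled calmodulin applied in Tris saline Tween buffer holding calcium plus EGTA and DTT.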 The conditions noted are these: Cy5-CALM1 binding fluorescence, higher = more signal.
Experiment [15] shares this target. Put plainly: calcium-bound CALM1 binders on microarrays, profiling panel, artefact control for SMM control-protein annotation, biochemical, small-molecule microarray, Cy5-labelled CALM1, plus calcium (AID 1112).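 Note: score merges spot fluorescence with signal to noise from triplicate slides.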 The settings on record: Cy5-CALM1 binding fluorescence, higher = more signal.
Experiment [16] is described as follows: small-molecule microarray binders of probe aWnt5a, primary screen, biochemical, biotinylated probe, 635/667 nm fluorescence (AID 1113).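 Note: score merges 667 nm fluorescence intensity with signal-to-noise per printed feature.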 The settings on record: higher = more signal.
Experiment [17] is described as follows: small-molecule microarray binders of probe aShh, primary screen, biochemical, biotinylated probe, 635/667 nm fluorescence (AID 1114).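 Note: probe is biotin-labelled aShh protein from a stem cell growth factor screen; measures binding of labelled protein to compounds printed on the slide; score merges feature fluorescence at 667 nm with signal-to-noise.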 The settings on record: higher = more signal.
Experiment [18] can be described thus: small-molecule microarray binders of probe aNog, primary screen, biochemical, biotinylated probe, 635/667 nm fluorescence (AID 1115).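 Note: probe is biotinylated aNog protein used at 0.15 µg/mL for 1 h at 4 C; z-score combines 667 nm fluorescence of each spot with its signal to noise.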 The settings on record: higher = more signal.
Experiment [19] concerns the target Torsin-1A-interacting protein 1 (Homo sapiens) (UniProt Q5JTV8). Put plainly: LAP1 binders from COS7 cell lysate, primary screen, small-molecule microarray, 635/667 nm fluorescence (AID 1116). The settings on record: COS7-hLAP1 lysate binding, 635 nm fluorescence, higher = more signal.
Experiment [20] deals with Alpha-bungarotoxin (Bungarus multicinctus) (UniProt P60615). The experiment in a line: alpha-bungarotoxin binders on microarray, profiling panel, artefact control for SMM control protein annotation, biochemical, small-molecule microarray, Alexa647 label, 635/667 nm fluorescence (AID 1117). The settings on record: alpha-BTX-A647 binding fluorescence, higher = more signal.

Where “and” joins values, the source holds several entries; their conditions need not be identical. Equal entries are not always repeated. Calls of active or inactive are those of the source.

Chain of Left-right determination factor 2 (Homo sapiens) (O00292 whole entry, looked up): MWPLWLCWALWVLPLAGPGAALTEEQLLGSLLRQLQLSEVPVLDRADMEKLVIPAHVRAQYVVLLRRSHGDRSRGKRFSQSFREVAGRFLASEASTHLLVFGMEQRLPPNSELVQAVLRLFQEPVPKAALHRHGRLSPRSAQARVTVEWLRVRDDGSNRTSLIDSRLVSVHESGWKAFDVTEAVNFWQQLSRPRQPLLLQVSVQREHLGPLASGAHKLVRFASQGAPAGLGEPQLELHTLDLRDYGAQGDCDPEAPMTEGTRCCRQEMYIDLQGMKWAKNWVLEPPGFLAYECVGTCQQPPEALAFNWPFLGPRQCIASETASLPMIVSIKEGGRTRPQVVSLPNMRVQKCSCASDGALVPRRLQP
Chain of Fibroblast growth factor 10 (Homo sapiens) (O15520 whole entry, looked up): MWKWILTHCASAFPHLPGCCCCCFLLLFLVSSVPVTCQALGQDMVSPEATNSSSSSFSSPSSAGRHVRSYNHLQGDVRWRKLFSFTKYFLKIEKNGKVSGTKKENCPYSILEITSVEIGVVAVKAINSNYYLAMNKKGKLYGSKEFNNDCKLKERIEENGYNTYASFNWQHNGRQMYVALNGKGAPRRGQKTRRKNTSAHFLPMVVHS
Chain of Dickkopf-related protein 1 (Homo sapiens) (O94907 whole entry, looked up): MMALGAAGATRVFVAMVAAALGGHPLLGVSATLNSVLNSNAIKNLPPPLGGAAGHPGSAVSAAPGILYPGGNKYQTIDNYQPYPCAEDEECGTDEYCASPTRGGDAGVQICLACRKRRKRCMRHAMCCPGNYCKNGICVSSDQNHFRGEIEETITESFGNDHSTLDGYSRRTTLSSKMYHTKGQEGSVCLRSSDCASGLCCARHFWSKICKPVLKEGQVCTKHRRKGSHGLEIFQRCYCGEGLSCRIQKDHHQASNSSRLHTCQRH
Chain of Follistatin-related protein 3 (Homo sapiens) (O95633 whole entry, looked up): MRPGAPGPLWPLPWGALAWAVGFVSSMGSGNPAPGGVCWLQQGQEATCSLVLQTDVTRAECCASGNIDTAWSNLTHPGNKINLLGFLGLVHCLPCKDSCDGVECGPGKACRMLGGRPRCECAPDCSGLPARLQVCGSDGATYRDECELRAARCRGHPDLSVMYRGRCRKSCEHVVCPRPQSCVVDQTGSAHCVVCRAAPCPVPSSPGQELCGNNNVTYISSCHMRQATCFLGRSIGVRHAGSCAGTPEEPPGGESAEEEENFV
Chain of Alpha-bungarotoxin (Bungarus multicinctus) (P60615 whole entry, looked up): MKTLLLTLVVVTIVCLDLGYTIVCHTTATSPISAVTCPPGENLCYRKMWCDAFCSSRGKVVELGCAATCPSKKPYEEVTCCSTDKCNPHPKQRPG
Chain of Epidermal growth factor receptor (Homo sapiens) (P00533 whole entry, looked up): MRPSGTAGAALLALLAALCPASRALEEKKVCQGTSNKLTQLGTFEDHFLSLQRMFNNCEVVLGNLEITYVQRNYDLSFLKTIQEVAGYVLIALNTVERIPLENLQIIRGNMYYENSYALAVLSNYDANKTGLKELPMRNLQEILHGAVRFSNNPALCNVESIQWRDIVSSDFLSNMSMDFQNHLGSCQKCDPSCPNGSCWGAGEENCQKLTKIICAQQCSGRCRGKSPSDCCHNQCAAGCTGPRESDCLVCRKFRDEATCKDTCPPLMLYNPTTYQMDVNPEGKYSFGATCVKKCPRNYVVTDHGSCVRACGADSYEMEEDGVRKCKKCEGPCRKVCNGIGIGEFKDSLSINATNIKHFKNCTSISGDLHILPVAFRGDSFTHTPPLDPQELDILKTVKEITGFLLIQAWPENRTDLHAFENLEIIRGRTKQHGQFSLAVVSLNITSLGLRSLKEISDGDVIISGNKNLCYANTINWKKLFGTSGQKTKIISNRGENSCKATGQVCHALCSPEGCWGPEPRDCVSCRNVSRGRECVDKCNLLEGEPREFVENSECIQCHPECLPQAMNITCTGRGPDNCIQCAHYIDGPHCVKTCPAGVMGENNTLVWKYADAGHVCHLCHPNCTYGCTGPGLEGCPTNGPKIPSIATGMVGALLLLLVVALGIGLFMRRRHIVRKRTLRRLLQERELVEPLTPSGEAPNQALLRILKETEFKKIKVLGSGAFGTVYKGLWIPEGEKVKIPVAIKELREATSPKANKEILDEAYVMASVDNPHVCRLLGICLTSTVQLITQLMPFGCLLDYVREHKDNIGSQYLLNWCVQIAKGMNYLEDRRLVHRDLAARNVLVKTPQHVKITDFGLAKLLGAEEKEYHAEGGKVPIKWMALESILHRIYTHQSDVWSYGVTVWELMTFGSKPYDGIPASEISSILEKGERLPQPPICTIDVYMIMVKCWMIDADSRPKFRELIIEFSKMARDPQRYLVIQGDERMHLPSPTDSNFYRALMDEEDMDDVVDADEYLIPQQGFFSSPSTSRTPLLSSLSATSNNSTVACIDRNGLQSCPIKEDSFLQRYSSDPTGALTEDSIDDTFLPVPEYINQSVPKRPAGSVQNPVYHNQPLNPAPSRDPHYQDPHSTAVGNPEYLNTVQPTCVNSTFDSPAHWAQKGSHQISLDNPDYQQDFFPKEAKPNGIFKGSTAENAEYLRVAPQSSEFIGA
Chain of Torsin-1A-interacting protein 1 (Homo sapiens) (Q5JTV8 whole entry, looked up): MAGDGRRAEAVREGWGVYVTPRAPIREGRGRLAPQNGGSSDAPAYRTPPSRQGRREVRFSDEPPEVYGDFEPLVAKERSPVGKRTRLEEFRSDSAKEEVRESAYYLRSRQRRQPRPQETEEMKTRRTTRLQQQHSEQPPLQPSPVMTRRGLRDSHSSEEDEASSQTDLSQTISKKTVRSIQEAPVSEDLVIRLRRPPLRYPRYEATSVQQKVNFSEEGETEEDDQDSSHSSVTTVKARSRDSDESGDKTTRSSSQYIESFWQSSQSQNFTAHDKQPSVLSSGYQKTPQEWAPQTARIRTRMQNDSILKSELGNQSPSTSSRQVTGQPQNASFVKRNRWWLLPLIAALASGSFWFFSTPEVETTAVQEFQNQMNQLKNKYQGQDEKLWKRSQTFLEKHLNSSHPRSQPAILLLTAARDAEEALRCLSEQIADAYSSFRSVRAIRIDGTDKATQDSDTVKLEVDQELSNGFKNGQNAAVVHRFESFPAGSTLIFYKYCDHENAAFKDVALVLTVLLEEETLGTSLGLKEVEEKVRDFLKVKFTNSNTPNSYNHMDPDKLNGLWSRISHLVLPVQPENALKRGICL

Turning to `CCN1C(=O)[C@H]2[C@H]3[C@H](O)[C@H](O)CC(=NOC[C@@H](O)COCc4ccco4)[C@@H]3CC[C@H]2C1=O`, the composite z-score in [1] is 0.449 and 1.11; in [2], 0.439 and -0.572; in experiment [3] it was -1.3 and -1.1; in [5], -0.397 and 0.588; in experiment [6], 0.823 and -0.198; in experiment [7], 1.28 and 0.0979. The composite z-score in experiment [8] was 1.21 and -0.333; in experiment [9] it was 1.56 and 0.836; in experiment [10], 0.666 and -0.0006; in [11], -1.08 and -1.63; in [13], 1.32 and 0.764; in experiment [14], -1.05 and -0.872. The composite z-score in experiment [15] is -1.72 and -1.74; in experiment [16], -0.0721 and -0.232; in experiment [17] it was -0.145 and -0.138; in [18], 0.0326 and -0.0236; in [19], 0.205 and -0.291; in [20], 0.0851 and -0.421. For the same compound, the z-score in experiment [4] is 0.259 (inactive) and 0.403 (inactive); in [12], 0.0085 and 1.42.

Consider `C=CCN(CCCC)C(=O)C1N(c2ccc(CCO)cc2)C(=O)C2C(C(=O)O)C3C=CC21O3` (stereo not given), for which the composite z-score in experiment [1] is -1.39 and 1.08; in [2], -0.112 and -0.229; in [3] it was 0.354 and 1.07; in [5], -1.48 and -1.93; in [6], -1.54 and -1.22; in experiment [7], -1.51 and -2.06. Besides, the composite z-score in experiment [8] was -1.76 and -2.15; in experiment [9], -2.31 and -3.32; in experiment [10] it was -1.59 and -3.61; in [11], -2.07 and -0.32; in experiment [13], -2.86 and -4.53; in experiment [14], -0.828 and -1.3. The composite z-score in [15] is 0.33 and 0.554; in experiment [16] it was -0.221 and -0.296; in [17], 0.0796 and 0.292; in experiment [18], -0.265 and -0.565; in experiment [19], -0.994 and -1; in experiment [20], -0.577 and -1.86. The z-score in [4] is -0.378 (inactive) and 0.182 (inactive); in experiment [12], -0.213 and 1.02.

With `CCOC(=O)c1ccc(NC(=O)O[C@H]2[C@H](OC(=O)Nc3ccccc3)[C@H](OC(=O)Nc3ccccc3)[C@@H](OC)O[C@@H]2CO)cc1`, the composite z-score is 1.45 and 1.74 in experiment [1]; 0.968 and 0.673 in [2]; 0.873 and 0.902 in experiment [3]; 1.27 and 0.968 in experiment [5]; 1.31 and 1.33 in [6]; 0.591 and 0.218 in experiment [7]. In addition, the composite z-score was 1.39 and 1.38 in experiment [8]; 0.531 and 0.259 in experiment [9]; 0.888 and 0.327 in experiment [10]; 1.2 and 1.34 in [11]; 0.899 and 0.291 in experiment [13]; 2 and 2.1 in [14]. In addition, the composite z-score in [15] was 0.0672 and 0.407; in [16], 0.0438 and -0.0417; in experiment [17] it was 0.113 and 0.337; in experiment [18], 0.576 and 0.978; in experiment [19], 1.74 and 1.88; in experiment [20], 1.86 and 2.87. Moreover, the z-score in [4] is -0.285 (inactive) and -0.997 (inactive); in experiment [12] it was -3.29 and -3.49.

As for `C=CCN(Cc1ccccc1)C(=O)C(c1cccs1)N(C(=O)/C=C\C(=O)O)c1c(Cl)cccc1CO` (stereo not given), the composite z-score in experiment [1] is -1.01 and -1.02; in experiment [2] it was -0.833 and 0.0042; in experiment [3], 0.898 and 0.996; in experiment [5] it was -1.96 and -1.73; in [6], -1.09 and -1.76; in experiment [7] it was -1.63 and -1.36. For the same compound, the composite z-score in experiment [8] is -1.27 and -2.07; in [9], -2.01 and -2.62; in [10] it was -3.32 and -2.86; in experiment [11], -1.63 and -2.43; in [13], -0.682 and -3.86; in experiment [14], -0.374 and -0.222. The composite z-score was 0.58 and 0.911 in [15]; -0.12 and -0.298 in [16]; -0.212 and -0.366 in experiment [17]; -0.153 and 0.103 in experiment [18]; -1.51 and -0.936 in [19]; -0.974 and -2.03 in experiment [20]. The z-score in experiment [4] was 0.395 (inactive) and -0.0385 (inactive); in [12], -0.68 and -0.803.

Turning to `Cc1ccc(S(=O)(=O)N[C@H]2COC(=O)[C@@H](Cc3ccccc3)NC(=O)[C@@H](C)COC(=O)CC=C[C@@H]2C)cc1`, the composite z-score in experiment [1] is -0.218 and 0.304; in experiment [2] it was -0.483 and -0.332; in [3], -0.803 and -0.645; in [5], 0.117 and 0.435; in [6] it was -0.0808 and -0.0049; in experiment [7], 0.513 and 0.282. Further, the composite z-score is 0.87 and 0.533 in [8]; 0.871 and 0.895 in experiment [9]; 0.657 and 0.0736 in experiment [10]; -1.28 and 0.123 in experiment [11]; 0.839 and 0.546 in [13]; -0.233 and -0.354 in experiment [14]. In addition, the composite z-score in experiment [15] is -0.372 and -0.879; in [16], -0.1 and -0.0912; in [17], 0.0494 and -0.138; in experiment [18], -0.122 and -0.038; in experiment [19] it was 0.15 and -0.0849; in experiment [20], 0.423 and -0.1. For the same compound, the z-score in experiment [4] was 0.565 (inactive) and -0.0193 (inactive); in experiment [12] it was 1.41 and -1.89.
